The list is not random: actives were taken first. Their share in the collection is about 14%.
LASV entry inh – blocks Lassa virus binding to or entry into cells; Lassa virus pseudotype entry inhibition, cell reporter; Potency, µM (top dose mostly 37.9 µM), for the others: top-dose activity change, negative = inhibition, actives largely listed as inhibitors; hit rate 1.2% among 300,000; AID 540256; calls by dose curve; tested in HEK293 cells; further: potency means the concentration at half of the fitted maximal effect; nearly all actives have a fitted effect of over 50% in size
MARV entry inh – Marburg virus entry inhibition | hit rate 1.8% among 300,000 | Potency, µM (series often up to 37.8 µM), inactives show at the highest dose activity change, negative = inhibition, usual class: inhibitors | Marburg virus pseudotyped entry inhibition, cell reporter; calls by dose curve; tested in HEK293 cells; further: potency means the concentration at half of the fitted maximal effect
HCV inhibitor – inhibitors of hepatitis C virus infection | Potency, µM (titrated, usually from 41.8 µM), for inactives: top-dose activity change, negative = inhibition, most hits filed as inhibitors | AID 651820 | Huh7.5.1 HCVcc-Cre infection, luciferase reporter, 44 h | hit rate 3.4% among 340,000; further: potency means the concentration at half of the fitted maximal effect
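Cells seeded at 1,000/well and cultured 4 h, then compounds added followed by HCVcc-Cre virus (~0.5 moi). After 44 h further culture, luciferase substrate was added, plates held 15 min at room temperature, and luminescence read for 15 sec.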
Pf growth 96h – inhibits malaria parasite growth, 96 h; P. falciparum luciferase reporter growth, 96 h; Potency, µM (titrated, usually from 28.7 µM), inactives show top-dose activity change, negative = inhibition, most hits filed as inhibitors; hit rate 6.9% among 320,000; AID 504834; further: potency means the concentration at half of the fitted maximal effect
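Erythrocytes infected with luciferase-expressing P. falciparum were dispensed at 2% hematocrit and 0.05% parasitemia (final), then incubated with compounds 96 hours at 37 C in 5% CO2. Luminescence after detection reagent addition reported growth.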
HCMV inh – human cytomegalovirus inhibition; AID 1259415; activity change, negative = inhibition, % at 57.5 µM; hit rate 4.5% among 410,000; HFF cells, HCMV-luciferase reporter, 72 h; hits give low values; in the data active means activity change below about -60%; inconclusive means no clear call, values can overlap the other calls; inactive means above about -39%
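Inhibition of viral replication was scored as loss of reporter luminescence in HFFs infected with HCMV-luciferase (MOI 1 PFU/cell) for 72 h; compounds tested at 2 doses, normalized to buffer and Salinomycin controls.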
Pf growth 48h – inhibits P. falciparum growth in the first generation, 48 h; P. falciparum luciferase growth in erythrocytes, 48 h; Potency, µM (doses to about 28.7 µM), for inactives: at the highest dose activity change, negative = inhibition, actives largely listed as inhibitors; hit rate 5.9% among 310,000; AID 504832; further: potency means the concentration at half of the fitted maximal effect
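Growth was read as firefly luciferase luminescence after a 48 h, 37 C, 5% CO2 exposure of compounds to reporter-bearing P. falciparum cultures (0.1% parasitemia, 2% hematocrit final) in Albumax-supplemented RPMI 1640.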
Starred values were filed as active, the others as inactive; [ ] = another dose, or the depositor's remark. Unless noted, the call rests on the fitted dose curve; in most records, active means well fitted inhibition curve with a large enough effect; inconclusive means small, poorly fitted or top-dose-only effect, or another doubt; inactive means no such curve, though single readings can be large or run the other way. On the % scale 0 is the no-effect control and ±100 the full control effect.

Results for COc1cccc(CNC(=O)CSc2n[nH]c(-c3ccccc3Cl)n2)c1OC ?
LASV entry inh: 0%[46.1 µM]; HCMV inh: -7

How did c1ccc(-n2ncc3c(N4CCCCC4)ncnc32)cc1 do in these assays?
HCV inhibitor: -18%; Pf growth 96h: 125%; HCMV inh: -37

What do the screens show for `Cc1ccc(C(=O)NCc2ccccn2)cc1S(=O)(=O)N1CCOCC1`?
HCV inhibitor: 4%; Pf growth 96h: inconclusive; HCMV inh: -17; Pf growth 48h: inconclusive

How did CCCCCCn1c(=O)c(C(=O)Nc2ncccc2O)c(O)c2ccccc21 do in these assays?
HCV inhibitor: -17%; Pf growth 96h: -52%; HCMV inh: -73*; Pf growth 48h: -25%

How did CC(C(=O)Nc1ccc(F)c(Cl)c1)N1Cc2ccccc2C1=O (stereo not drawn) do in these assays?
LASV entry inh: 7%[46.1 µM]; HCMV inh: 2

What do the screens show for `CCN(CCNC(=O)C1CCN(S(=O)(=O)c2cccc3nsnc23)CC1)c1ccccc1`?
LASV entry inh: -2%; MARV entry inh: 0%; HCV inhibitor: -23%; Pf growth 96h: 49%; HCMV inh: -13; Pf growth 48h: inconclusive

Results for CC(C)CC(=O)Nc1c2c(nn1-c1cccc(Cl)c1)CS(=O)(=O)C2 ?
HCV inhibitor: 13%; Pf growth 96h: 1%; HCMV inh: -15; Pf growth 48h: -3%

How did CCCCCCCCN1C(=O)[C@@H](CC(=O)N2CCN(C(=O)C3CC3)CC2)C[C@@]2(C(=O)OC)C1=C[C@H](C1CCCC1)O[C@@H]2C do in these assays?
HCMV inh: 67

What do the screens show for `COc1ccc(C2C(C#N)=C(N)Oc3cc(O)ccc32)cc1OC` (stereo not drawn)?
LASV entry inh: -15%; MARV entry inh: inconclusive; HCV inhibitor: -19%; Pf growth 96h: inconclusive; HCMV inh: 50; Pf growth 48h: 12%

How did O=C(Nc1ccc(N2CCCC2)cc1)C(c1ccccc1)c1ccccc1 do in these assays?
LASV entry inh: 25%; MARV entry inh: 8%; HCV inhibitor: -1%; Pf growth 96h: 4.7µM*; HCMV inh: -3

Results for CC(C)Cn1c(=O)c2ccccc2n2c(CCC(=O)Nc3ccc(F)c(F)c3)nnc12 ?
MARV entry inh: inconclusive; HCMV inh: 34

What do the screens show for `COC(=O)c1cc(OC)c(OC)cc1NC(=O)c1ccco1`?
LASV entry inh: -5%; MARV entry inh: -25%; HCV inhibitor: 6.3µM*; Pf growth 96h: -35%; HCMV inh: -10; Pf growth 48h: -19%

How did NC(=O)c1ccc(N2CCN(S(=O)(=O)c3ccccc3)CC2)c([N+](=O)[O-])c1 do in these assays?
LASV entry inh: 2µM*; MARV entry inh: -27%[46.1 µM]; HCV inhibitor: 2.8µM*; Pf growth 96h: 35%; HCMV inh: -90*; Pf growth 48h: inconclusive

How did COc1ccc(NC(=O)CSCC(=O)N(C)CC(=O)Nc2c(C)cccc2C)cc1 do in these assays?
HCV inhibitor: 6%; Pf growth 96h: -15%; HCMV inh: -102*; Pf growth 48h: 0%

How did COc1ccc(CCNCC(O)c2ccccc2)cc1 (stereo not drawn) do in these assays?
LASV entry inh: 1%; MARV entry inh: inconclusive; HCV inhibitor: 19%; Pf growth 96h: inconclusive; HCMV inh: -7; Pf growth 48h: 9.3µM*

What do the screens show for `O=S(=O)(NCC1CC1)c1cc(Cl)cc(Cl)c1`?
LASV entry inh: 10%[46.1 µM]; MARV entry inh: -18%[46.1 µM]; HCV inhibitor: 3%; Pf growth 96h: 13%; HCMV inh: -65*

How did Cc1cccc(NC(=O)Cn2nc(N3CCN(c4ccccc4)CC3)ccc2=O)c1C do in these assays?
LASV entry inh: inconclusive; HCMV inh: -19

How did COc1ccc(/C=C/C(=O)Nc2cc(C(F)(F)F)ccc2Cl)cc1OC do in these assays?
LASV entry inh: 7%; MARV entry inh: -19%; HCV inhibitor: inconclusive; Pf growth 96h: 74%; HCMV inh: inconclusive; Pf growth 48h: inconclusive

How did COc1ccccc1-c1c(C)nn2c(N3CCOCC3)cc(C)nc12 do in these assays?
HCV inhibitor: inconclusive; Pf growth 96h: 20%; HCMV inh: 2; Pf growth 48h: -16%

Results for O=C(COC(=O)c1cc(S(=O)(=O)N2CCCC2)ccc1O)Nc1ccccc1Br ?
LASV entry inh: 11%; MARV entry inh: inconclusive; HCV inhibitor: -11%; HCMV inh: -18

What do the screens show for `CCC(C)C(NC(=O)CCC(=O)OCC(=O)[C@@]1(O)CCC2[C@@H]3CCC4=CC(=O)C=C[C@]4(C)C3[C@@H](O)C[C@@]21C)C(=O)O` (stereo partly drawn)?
HCV inhibitor: 14%; Pf growth 96h: inconclusive; HCMV inh: 51; Pf growth 48h: 3.7µM*

Results for Cc1cc(=O)oc2c(C)c(OC(C)C(=O)Nc3ccc(N4CCC(C)CC4)cc3)ccc12 (stereo not drawn) ?
HCV inhibitor: inconclusive; Pf growth 96h: 3.3µM*; HCMV inh: inconclusive; Pf growth 48h: 7.4µM*

Results for CC1CCC(NC(=O)c2ccc3c(c2)OCO3)CC1 (stereo not drawn) ?
LASV entry inh: 3.5µM*; MARV entry inh: inconclusive; HCV inhibitor: -8%; Pf growth 96h: 1%; HCMV inh: 32; Pf growth 48h: 195%

What do the screens show for `CCN1C(=O)[C@@H]2[C@@H](c3ccc(SC4CCCCC4)c(OC)c3)N3CCC[C@@]3(C(=O)OC)[C@@H]2C1=O`?
HCV inhibitor: -3%; Pf growth 96h: inconclusive; HCMV inh: -5; Pf growth 48h: 8.3µM*

Results for COc1ccccc1/C=C1\SC(=S)N(CCC(=O)N2CCCCC2CCO)C1=O (stereo not drawn) ?
LASV entry inh: -12%[46.1 µM]; MARV entry inh: inconclusive; HCV inhibitor: inconclusive; Pf growth 96h: inconclusive; HCMV inh: -77*; Pf growth 48h: inconclusive

Results for Cc1nc(N2CCN(C)CC2)c2c(C)c(C(=O)Nc3ccc(C)c(F)c3)sc2n1 ?
LASV entry inh: 0%; MARV entry inh: inconclusive; HCV inhibitor: 8.9µM*; Pf growth 96h: inconclusive; HCMV inh: 35

What do the screens show for `Cc1cc(C)cc(NC(=O)CN(c2cc(C(F)(F)F)ccc2Cl)S(=O)(=O)c2ccccc2)c1`?
LASV entry inh: -5%[46.1 µM]; MARV entry inh: 2%[46.1 µM]; HCMV inh: 2
